Casp6 inh: human caspase-6 inhibitors, primary screen, biochemical, VEID-R110 fluorescence, single point, set 2; hit rate 0.53% among 350,000; inhibition, % at 12.5 µM; purified caspase-6, Z-VEID-R110 cleavage fluorescence; P55212;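 active = mean inhibition across replicates at least about 35%, with every replicate also reaching that limit, limit read from the data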;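 also: 0% = median of neutral control wells and 100% = no fluorescence left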
Target sequence (P55212 24-179 limits assumed): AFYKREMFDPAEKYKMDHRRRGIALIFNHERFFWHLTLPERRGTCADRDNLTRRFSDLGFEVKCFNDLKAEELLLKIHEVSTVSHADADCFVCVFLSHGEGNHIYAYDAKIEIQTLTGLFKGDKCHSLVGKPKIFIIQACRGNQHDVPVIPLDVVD
Target sequence (P55212 194-293 limits assumed): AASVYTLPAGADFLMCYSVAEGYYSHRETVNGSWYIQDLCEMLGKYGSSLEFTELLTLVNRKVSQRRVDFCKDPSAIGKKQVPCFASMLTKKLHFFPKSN
ARNT TACC3 PPI: disruptors of ARNT/TACC3 protein interaction, primary screen, biochemical, AlphaScreen, single concentration; Transforming acidic coiled-coil-containing protein 3 (Homo sapiens), Q9Y6A5; AlphaScreen His-ARNT PAS-B/GST-TACC3 binding, luminescence; TACC3 fragment carries E629A point mutation; inhibition, % at 9.99 µM; hit rate 0.66% among 390,000; AID 623870, 2012;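 active = mean inhibition of replicates at least 50% and at least half of replicates each reaching 50%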;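 also: 0% = complete ARNT plus TACC3 wells and 100% = ARNT alone without TACC3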
PfHsp90 set2: growth inhibition of PfHsp90-expressing yeast, primary screen, antimalarial PfHsp90 inhibitor project, S. cerevisiae, BacTiter-Glo luminescence, single point, set 2; BacTiter-Glo ATP, 48 h; yeast lacking PDR1 and PDR3 efflux regulators; inhibition, % at 9.4 µM; hit rate 0.32% among 310,000;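 active = every replicate shows inhibition above about 80%, whatever the replicate mean, limit read from the data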;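 also: 0% = DMSO neutral controls and 100% = 20 µM radicicol positive controls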
SIRT5 block: SIRT5 desuccinylase inhibitors, primary screen, biochemical, fluorescence imaging, single point, set 5 | NAD-dependent protein deacylase sirtuin-5, mitochondrial (Homo sapiens), Q9NXA8 | Purified SirT5, succinyl-peptide AMC, trypsin-coupled fluorescence | inhibition, % at 15 µM | hit rate 1.1% among 330,000; in the data active = inhibition above about 15%
Target sequence (Q9NXA8 whole entry, looked up): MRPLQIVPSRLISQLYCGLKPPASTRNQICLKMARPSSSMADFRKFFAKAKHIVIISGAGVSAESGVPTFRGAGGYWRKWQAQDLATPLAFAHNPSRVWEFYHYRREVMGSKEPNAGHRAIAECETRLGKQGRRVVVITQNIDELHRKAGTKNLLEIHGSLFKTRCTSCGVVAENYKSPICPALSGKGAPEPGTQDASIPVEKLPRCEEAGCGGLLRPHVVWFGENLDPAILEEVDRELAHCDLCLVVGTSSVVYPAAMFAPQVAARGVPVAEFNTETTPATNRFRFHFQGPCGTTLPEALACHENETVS
NSD2 inh: NSD2 histone methyltransferase inhibitors, primary screen, biochemical, AlphaScreen, single concentration, set 2; Histone-lysine N-methyltransferase NSD2 (Homo sapiens), O96028; NSD2 peptide methylation, 120 min; inhibition, % at 12.5 µM; hit rate 0.54% among 310,000; in the data active = inhibition above about 50%
ARNT Alpha ctr-1: AlphaScreen signal interference compounds, dose response, artefact control for ARNT-TACC3 interaction inhibitor project, biochemical, luminescence, cherry-pick | hit rate 50% among 1,200 | His-ARNT PASB-GST AlphaScreen artifact counter-screen | shares compounds with ARNT TACC3 PPI | AC50, µM (titrated, usually from 68 µM), for the others: at the highest dose activity change, negative = signal decrease;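 active = every separate test run was called active for a drop in luminescence, with AC50 within twice the top valid dose, actives reach about 71 µM in these data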
ARNT Alpha ctr-2: AlphaScreen signal interference by compounds, dose response, artefact control for ARNT/TACC3 disruptor project, biochemical, dual-tagged ARNT, dry powder. AC50, µM. Dual-tagged His-ARNT PASB-GST AlphaScreen artifact counter-screen. hit rate 70% among 45. AID 720564, 2013. shares compounds with ARNT TACC3 PPI;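 active = luminescence drop, with half-maximal potency fitted within twice the sample's top valid dose, cut at about 70 µM in these data; inactive = the rest, including signal moving the wrong way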
The depositor's hits bear a star; nt = no result shown; + = active, no number; [ ] = dose if it differs, or a comment. Most compounds without a hit are left out; they make up all but 2.1% or so of the library.

SMILES	Casp6 inh	ARNT TACC3 PPI	PfHsp90 set2	SIRT5 block	NSD2 inh	ARNT Alpha ctr-1	others
Cc1noc(C)c1NC(=O)Nc1cccc2c1O[C@H](CN(C)S(C)(=O)=O)[C@@H](C)CN([C@@H](C)CO)C2=O	2	-19	nt	-1	nt	nt
CC1CCN(S(=O)(=O)c2ccc(C(=O)Nc3nnc(C4=COCCO4)o3)cc2)CC1	4	62*	8	-1	-2	-25%	ARNT Alpha ctr-2=>136
C[C@H]1CN([C@@H](C)CO)C(=O)Cc2cc(NC(=O)Nc3cccc4ccccc34)ccc2O[C@@H]1CN(C)Cc1ccc(Oc2ccccc2)cc1	-1	61*	nt	-1	nt	34µM*
Cc1ccc(C(=O)Nc2cccc(C(=O)N/N=C/c3ccc(O)cc3)c2)cc1	nt	31*	8	-1	-10	-30%
Cc1ccc(S(=O)(=O)Nc2ccc3c(c2)C(=O)N([C@H](C)CO)C[C@@H](C)[C@H](CN(C)C(=O)Nc2c(C)noc2C)OCCCC[C@@H](C)O3)cc1	-2	-3	nt	-4	nt	nt
COc1ccc(C2=C(C)CC(C)(C)NC2=O)cc1OC	nt	+	-1	nt	1	5%
C=CCn1c(C)cc(C(=O)CSc2nc3ccccc3[nH]2)c1C	nt	17	nt	nt	6	nt
O=C(C[C@@H]1CC[C@@H]2[C@H](COC[C@H](O)CN2C(=O)Nc2cc(Cl)cc(Cl)c2)O1)NCC1CCCCC1	-1	7	nt	1	nt	nt
Cc1ccccc1-c1ccccc1[C@@H]1[C@@H](C#N)N(C(=O)c2ccccc2)[C@H]1CO	0	nt	nt	-5	nt	nt
C[C@@H]1CN([C@@H](C)CO)S(=O)(=O)c2ccc(C#CC(C)(C)O)cc2O[C@H]1CN(C)Cc1ccccc1	1	2	nt	11	nt	nt
Cc1[nH]n2c(=O)c3c(nc2c1-c1ccccc1)CCC3	nt	59*	10	nt	1	-1%
Cc1ccc(C(=O)Nc2nc(-c3ccccn3)cs2)cc1S(=O)(=O)N1CCOCC1	2	66*	-11	4	-3	24µM*	ARNT Alpha ctr-2=10*
COc1cccc(-c2ccc3n(c2=O)C[C@H]2[C@H](CO)[C@@H](C(=O)N(C)C)[C@@H]3N2Cc2cncnc2)c1	-1	-7	nt	-25	nt	nt
COc1cccc(NC(=O)N[C@H]2CC[C@H](CC(=O)Nc3ccc(-c4ccccc4)cc3)O[C@@H]2CO)c1	0	-14	nt	nt	nt	nt
COc1ccc(NC(=O)/C=C/c2ccco2)cn1	12	-15	-5	1	2	nt
COCC(=O)NC[C@@H]1[C@H](c2ccc(C3=CCCC3)cc2)[C@@H](CO)N1C(C)=O	2	-5	nt	-5	nt	nt
O=C(Cn1cnc([N+](=O)[O-])n1)N/N=C/c1cc(Cl)ccc1O	-7	58*	3	-2	-7	70µM*
COc1cccc(/C=N/n2c(-c3n[nH]c4c3CCC4)n[nH]c2=S)c1O	nt	34*	-3	nt	-6	-12%
C/C=C/c1cnc2c(c1)C(=O)N([C@H](C)CO)C[C@H](C)[C@H](CN(C)C(=O)NCCC)O2	3	-4	nt	-2	nt	nt
COc1ccc(CN(C)C[C@H]2Oc3ccc(NC(=O)Nc4ccc(C(F)(F)F)cc4)cc3C(=O)N([C@@H](C)CO)C[C@@H]2C)cc1	4	2	nt	-2	nt	nt
Cc1cc(C(=O)N/N=C/c2c(CO)cnc(C)c2O)c2ccccc2n1	-11	61*	-16	12	-2	20µM*
COc1ccccc1NC(=O)N[C@H]1CC[C@@H](CCNC(=O)c2ccc3c(c2)OCO3)O[C@@H]1CO	-1	5	nt	2	nt	nt
O=C(NC[C@H]1CC[C@@H]2[C@@H](CN2S(=O)(=O)c2ccccc2[N+](=O)[O-])O1)c1cccnc1	0	nt	nt	1	nt	nt
c1ccc(-c2cn(C[C@H]3CC[C@@H]([C@@H]4CC[C@H](Cn5cc(-c6ccccc6)nn5)O4)O3)nn2)cc1	-2	-9	18	0	nt	nt
CCNC(=O)C1CC(=O)N(c2ccc(OCC)cc2)C1 (stereo unspecified)	nt	-3	0	nt	10	nt
SMILES	Casp6 inh	ARNT TACC3 PPI	PfHsp90 set2	SIRT5 block	NSD2 inh	ARNT Alpha ctr-1	others
CCN(CC)S(=O)(=O)c1cccc(C(=O)N/N=C/c2ccc(O)c(O)c2O)c1	nt	59*	29	nt	10	19µM*
CCOC1=NN(c2ccccc2)C(=O)/C1=C\N(C)C	-1	nt	-15	-1	2	nt
COc1ccc2c([N+](=O)[O-])c(N3CCOCC3)[nH]c2c1	2	nt	nt	3	2	nt
Oc1c(C(c2ccc(Cl)cc2)N2CCCC2)cc(Cl)c2cccnc12 (stereo unspecified)	-4	55*	128*	-1	9	6.5µM*
CO[C@@H]1CN(C)C(=O)c2cc(NC(=O)Cc3ccccc3)ccc2OC[C@H](C)N(C(C)=O)C[C@H]1C	1	0	nt	-5	nt	nt
O=C(Nc1nnc(-c2cccs2)o1)c1ccc(S(=O)(=O)N2CCOCC2)cc1	-1	45*	7	2	-3	34µM*
C[C@H]1CN([C@@H](C)CO)C(=O)Cc2cc(NC(=O)Nc3cccc4ccccc34)ccc2O[C@H]1CN(C)CC1CCCCC1	6	52*	nt	1	nt	-31%[42 µM]
Cc1noc(C)c1NC(=O)Nc1ccc2c(c1)C(=O)N([C@@H](C)CO)C[C@@H](C)[C@H](CN(C)CC1CCCCC1)OCCCC[C@H](C)O2	2	3	nt	-7	nt	nt
O=C(CN1CCOCC1)NCC[C@H]1CC[C@H](NC(=O)Nc2ccc(F)cc2)[C@@H](CO)O1	4	1	nt	-1	nt	nt
CCOC(=O)c1c(CS(=O)(=O)c2ccccc2)n(C)c2cc(Br)c(O)c(CN(C)C)c12	-1	4	-8	nt	1	nt
CO[C@@H]1CN(C)C(=O)c2cc(NC(=O)C3CC3)ccc2OC[C@@H](C)N(CC2CCOCC2)C[C@@H]1C	1	nt	nt	0	nt	nt
Cc1ccc2cc(C3C(C#N)=C(N)Oc4c3ccc3cccnc43)c(=O)[nH]c2c1 (stereo unspecified)	20	52*	9	-4	0	52µM*
O=C(Nc1nnc(C2=COCCO2)o1)c1ccc(S(=O)(=O)N2CCCCC2)cc1	11	36	-9	0	1	nt	ARNT Alpha ctr-2=>136
Cc1ccccc1Nc1nc(N)nc(CN(C)Cc2ccccc2Cl)n1	0	57*	-2	-2	3	-30%

From PubChem BioAssay
